Source: PubChem BioAssay (NCI)
This is part of a sample that, as a whole, favours compounds with a hit. Of some 83,000 tested, about 20% had one in any assay.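 Assay: single dose, 48 h. Readout: percent growth (0 = no net growth; negative = cell death). Active: <10.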 Unmarked numbers belong to inactive results. Calls of active or inactive are those of the source.

test system: HL-60(TB) leukemia; assay: NCI-60 one-dose screen, 48 h (100 = growth as untreated, 0 = no growth, -100 = all killed); conditions: 10 µM unless noted

For `CN(C)CCN1C(=O)c2cccc3cc(N)cc(c23)C1=O`, which growth is on record?
Its growth is 1.68% (active).

With `C=C(C)[C@@H]1C/C=C(\COC(=O)[C@H](OC(C)=O)C(NC(=O)c2ccccc2)c2ccccc2)CC[C@H]2O[C@]2(C)CC/C=C(\C)CC1` (stereo not given in full) as the compound, how does the growth read?
Its growth is 29.9% [5 µM].

`CCCc1nn(C)c2c(=O)[nH]c(-c3cc(S(=O)(=O)N4CCN(C)CC4)ccc3OCC)nc12` was tested. Which growth did it give?
The growth was 114%.

`CCN(CC)CCNC(=O)c1ccc(NC(C)=O)cc1` was tested. Which growth did it give?
Its growth is 110%.

Which growth does the source give for `CSC1=Nc2c(c(C)c(-c3ccccc3)n2CCCCl)C2=NC(=O)CN12` here?
Its growth is 27.4%.

With `COc1ccc(C(=O)O)cc1.[Ag]` as the compound, how does the growth read?
The growth was -46% (active).

With `COc1ccc(C(=O)/C=C/c2cc(-c3ccc4c(c3)OCO4)n[nH]2)cc1OC` as the compound, how does the growth read?
The growth was 42.9%.

How did the growth turn out when `COCCCC/C(=N\OCCN)c1ccc(C(F)(F)F)cc1` was run?
The growth was 122%.

Which growth does the source give for `COc1cc(-c2c(-c3ccccc3)c[nH]c2C(=O)NCCCO)c(OC)c2c1OCO2` here?
The growth was 91.4%.

For `COc1ccc(/C(C)=C(/c2ccc(OCCCN(C)C)cc2)c2ccc(OC(=O)c3ccccc3)cc2)cc1`, which growth is on record?
Its growth is 62.8%.

With `O=C(O)c1ccc(NC(=O)c2ccc(-c3cccc([N+](=O)[O-])c3)o2)cc1` as the compound, how does the growth read?
Its growth is 105%.

How did the growth turn out when `C=CC(=O)Nc1ccc2ncnc(Nc3cccc(NS(=O)(=O)CCC)c3Cl)c2c1` was run?
The growth was 80.7%.

For `C=C1C(=O)O[C@H]2[C@H]1CC/C(COC(=O)CCCCCCCCC(=O)OC/C1=C/CC[C@@]3(C)O[C@H]3[C@H]3OC(=O)C(=C)[C@@H]3CC1)=C\CC[C@@]1(C)O[C@@H]21`, which growth is on record?
The growth was -32.8% (active).

Which growth does the source give for `O=C(/C(=C/c1cccc([N+](=O)[O-])c1)c1ccccc1)c1ccccc1` here?
The growth was 10.6%.

For `COc1ccc(C(=O)OC2C(OC3C(O)COC(O[C@H]4C[C@H]5[C@@H]6CC=C7C[C@@H](O)CC[C@]7(C)[C@H]6CC[C@]5(C)[C@H]4[C@H](C)C(=O)CCC(C)C)C3OC(C)=O)OCC(O)C2O)cc1` (stereo not given in full), which growth is on record?
Its growth is -40.7% (active).

How did the growth turn out when `CCN1C(=O)N(c2ccccc2)C2Nn3c(s/c(=C4\C(=O)N(C(C)C)c5ccccc54)c3=O)=NC21` (stereo not given) was run?
The growth was 97.8%.

`COC(=O)/C=C1/SC(=Nc2ccc(C(F)(F)F)cc2)N(CCc2c[nH]c3ccc(O)cc23)C1=O` was tested. Which growth did it give?
Its growth is -33.1% (active).

How did the growth turn out when `COc1ccc2c(c1)nc(N)c1c3cc(C)c(C)cc3cn21` was run?
Its growth is 79.6%.

`CC/C=C\C[C@H](O)C/C=C1/C(=O)C=C[C@@H]1C/C=C\CCCC(=O)O` was tested. Which growth did it give?
Its growth is 75.2%.

Which growth does the source give for `CC(C)(C)[Si](C)(C)OC1[C@@H](CNC(=O)NC(=O)NC(N)=O)O[C@@H](n2cnc3c(NC(=O)Nc4ccccc4)ncnc32)[C@H]1O[Si](C)(C)C(C)(C)C` (stereo not given in full) here?
The growth was 86.3%.

Which growth does the source give for `CC/C(=C(/c1ccc(Cl)cc1)c1ccc(OCCN2CCOCC2)cc1)c1ccccc1` here?
The growth was 104%.

`CCC1=C(c2ccc(OC)cc2)C(C)Oc2cc(OC(C)=O)ccc21` (stereo not given) was tested. Which growth did it give?
The growth was 56.7%.

How did the growth turn out when `COc1cc2c(cc1OC)C1CCN3C(=O)CCC3N1CC2` (stereo not given) was run?
Its growth is 126%.

Which growth does the source give for `ClC1c2ccccc2CCc2ccccc21` here?
Its growth is 122%.

For `Cc1nn(-c2ccc(Br)cc2)c2nc3[nH]c(=O)[nH]c(=O)c3nc12`, which growth is on record?
Its growth is 120%.

`COCCNC(=O)Nc1ccc2nc(-c3cccs3)c(-c3cccs3)nc2c1` was tested. Which growth did it give?
The growth was 81.5%.

Which growth does the source give for `CC([C@H]1CCC2C3CCC4C(=O)C(NC=O)=CC[C@]4(C)C3CC[C@@]21C)N(C)C` (stereo not given in full) here?
The growth was 1.54% (active).

`CC(=O)c1ccc(NS(=O)(=O)c2ccc([N+](=O)[O-])cc2)cc1` was tested. Which growth did it give?
Its growth is 90.3%.

How did the growth turn out when `COC(=O)[C@]12CC[C@@H](C)[C@H](C)[C@@H]1C1=CC[C@@H]3[C@@]4(C)C(C=O)=C[C@@](C)(COC(=O)c5ccco5)C4=CC[C@@]3(C)[C@]1(C)CC2` was run?
Its growth is -9.45% (active).

`CCC(=O)Oc1ccc2ccccc2c1` was tested. Which growth did it give?
The growth was 103%.

Which growth does the source give for `COc1ccc(CC(=O)c2ccc(O)cc2O)cc1` here?
Its growth is 106%.

For `COc1ccc2[nH]c(=O)c(CN3CCN(c4nccc(-c5ccc(Cl)cc5)n4)CC3)cc2c1`, which growth is on record?
Its growth is 90.1%.

With `CCOC(=O)n1cc(-c2nonc2-c2cn(C)c3ccc(OC)cc23)c2cc(F)ccc21` as the compound, how does the growth read?
Its growth is 99.7%.

Which growth does the source give for `CC(=O)c1ccc(Nc2nc(NCCO)nc(Nc3ccc(Cl)cc3)n2)cc1` here?
The growth was 103%.

How did the growth turn out when `Nc1ncnc2c1c(-c1ccc(Oc3ccccc3)cc1)nn2C[C@H]1SSC[C@H]1O` was run?
The growth was -31.9% (active).

Which growth does the source give for `Cc1nc(-c2ccccc2)sc1CC#N` here?
Its growth is 93.9%.

Which growth does the source give for `Cn1cc(-c2ncnc3ccc(-c4cnc(Cl)c(NS(C)(=O)=O)c4)cc23)c2ccccc21` here?
Its growth is 17.9%.

For `Cc1nc(/N=C(\N)NC(=O)Nc2cccc(Cl)c2)sc1C`, which growth is on record?
Its growth is 42.8%.

How did the growth turn out when `N#Cc1nc2c(S(=O)(=O)c3ccc(Cl)cc3)c(N)n(Nc3cccc(Cl)c3)c2nc1C#N` was run?
The growth was 40.1%.

With `CCN(CC)CCCNc1cc(OC)cc2nc3cc(Cl)ccc3nc12` as the compound, how does the growth read?
Its growth is -9.05% (active).
